Test results as given in PubChem BioAssay AID1051 (The Scripps Research Institute Molecular Screening Center, 2008).
Hit rate of the full screen: of about 99,000 compounds, about 340 (0.34%) were called active. Many of the other results were omitted from the sample, so actives are more common in it than they were. Values without a mark were called inactive. No stated cut-off is given here; in the data, active means TR-FRET ratio above about 2300; inactive means the rest.

Assay: signal artefacts in PPARgamma/SRC-1 readout – biochemical, TR-FRET emission ratio, artefact control for PPARgamma SRC-1 recruitment agonists, primary screen (AID 1051)
Settings: TR-FRET detection artefact counter-screen, at 8 µM, stronger effect = higher value

Row | Structure (SMILES) | TR-FRET ratio
1 | Cc1ccc(NC(=S)N(CCN2CCCCC2)Cc2ccco2)cc1C | 1560
2 | C=CCc1cccc2cc(C(=O)NC3CCCC3)c(=O)oc12 | 1900
3 | COC(=O)c1onc(-c2c(OC)cc(OC)cc2OC)c1C(=O)OC | 1640
4 | CCOc1ccc(CCNC(=O)CSc2cc(=O)n(C)c3ccc(Cl)cc23)cc1OCC | 2230
5 | Cc1cc(NC(=O)COC(=O)c2ccc(F)c(S(=O)(=O)N3CCOCC3)c2)no1 | 1740
6 | CCOCCCNC(=S)N1CCC(NC(=O)C2CCCCC2)CC1 | 1730
7 | O=C(/C=C\c1ccc2c(c1)OCO2)NC1(C(=O)Nc2ccc3c(c2)OCCO3)CCCCC1 | 1600
8 | O=C(Nc1cccnc1)c1ccc(Cl)cc1[N+](=O)[O-] | 2040
9 | CCN(CC)S(=O)(=O)c1ccc(Cl)c(NC(=O)c2ccncc2)c1 | 1750
10 | COCCNC(=O)C(OC(=O)c1cccs1)c1ccc(F)cc1 (centres undefined) | 1860
11 | N#Cc1c(-c2ccc(Cl)cc2)c2c([nH]c1=S)CCCC2 | 2380 (active)
12 | COc1ccc(OCCCC(=O)Nc2nnc(C3CCCO3)s2)cc1 (centres undefined) | 1980
13 | CC(C)C(c1nnnn1C(C)(C)C)N1CCN(Cc2cccnc2)CC1 (centres undefined) | 1760
14 | CCCCOc1ccc(C(=O)NCC(=O)OCC(=O)N2CCN(S(=O)(=O)c3ccc(C)cc3C)CC2)cc1 | 1610
15 | Cn1c(=O)cc(SCC(=O)N2CCCC2)c2cc(Cl)ccc21 | 3640 (active)
16 | O=C(O)Cc1ccc(-c2ccccc2)cc1 | 1790
17 | COC(=O)c1ccc(CN2CCN(CCCc3ccccc3)C(CCO)C2)cc1 (centres undefined) | 1770
18 | CCn1c(COc2ccccc2)nnc1SCC(=O)NCc1ccco1 | 1770
19 | CN(NC(=O)C1CC(=O)N(c2ccccc2)C1)C1=NS(=O)(=O)c2ccccc21 (centres undefined) | 1810
20 | Cn1cnnc1SCc1nnc(-c2ccccc2Br)o1 | 1590
21 | COc1cccc(-n2nc(C(=O)N3CCN(Cc4ccccc4)CC3)c3ccccc3c2=O)c1 | 1300
22 | Cc1cccc(NC(=O)c2sc(-c3ccccc3)nc2-c2ccc([N+](=O)[O-])cc2)c1 | 1770
23 | CC(CC(=O)O)CC(=O)NNC(=O)c1cccc(Br)c1 (centres undefined) | 1850
24 | CC(OC(=O)CNS(=O)(=O)/C=C/c1ccccc1)C(=O)Nc1ccc(S(=O)(=O)N2CCCC2)cc1 (centres undefined) | 1670
25 | CCC(C)NC(=O)/C=C/c1ccc(S(=O)(=O)NCc2ccco2)cc1 (centres undefined) | 1910
26 | O=C(Nc1ccc(N2CCN(C(=O)c3cccs3)CC2)cc1)c1cccnc1Cl | 1580
27 | CCN(C(=O)COc1cccnc1[N+](=O)[O-])C1CCS(=O)(=O)C1 (centres undefined) | 1750
28 | NC(=O)COC(=O)c1cc(S(=O)(=O)N2CCN(c3ccccc3)CC2)ccc1Cl | 1880
29 | CSc1ccc(/C=N/N2CCN(Cc3ccccc3Cl)CC2)cc1 | 1700
